# Methyltransferases: Primary Screen for Target Class Profiling of Small Molecule Inhibitors of Methyltransferases | purified enzyme, MTase-Glo SAH luminescence; active compounds read low | calls only at 40 µM | 3.9% of 25,000 active | AID 1745853, 2022; call rule not given here
#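 Each enzyme was assayed with SAM and its substrate. SAH formation detected by MTase-Glo luminescence; single-point 40 uM screen[…].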
# * marks the source's active call; other numbers are inactive results; i = inactive; + = active, no number. This excerpt belongs to a sample that is enriched for hits. On the % scale 0 is the no-effect control and ±100 the full control effect.
SMILES,Methyltransferases
Cc1cccc(CSc2nnc3n(Cc4ccccc4)c(=O)c4ccccc4n23)c1,i
COc1ncc(-c2ccc3nccc(-c4ccnnc4)c3c2)cc1NS(=O)(=O)c1ccc(F)cc1F,+
CCC(C)NC(=O)c1ccc2c(=O)n(CC(C)C)c3nn(Cc4cc(C)ccc4C)c(=O)n3c2c1 (stereo not given),i
COCCOc1ccc2c(c1)ncn2-c1ccc2cccc(N3CCC(N)CC3)c2n1,+
Cc1ccccc1N1C(=O)c2ccc(-c3ccco3)n2CC1(C)C(=O)NC1CCCC1 (stereo not given),i
COc1cc2ncnc(Nc3ccc(F)c(Cl)c3)c2cc1NC(=O)/C=C/CN1CCCCC1,+
Cc1ccc(C)c(N2CCN(C(=O)CCc3nnc4n(CCCOC(C)C)c(=O)c5ccccc5n34)CC2)c1,i
COCC(=O)N(C)Cc1ccc(F)cc1,i
COc1ccc(Sc2ccc(NC(=O)c3ccccc3Cl)cc2C#N)cc1,i
COCc1c(O)c(C(=O)O)c(C)c2c1OC(=O)c1c(C)cc(O)c(CO)c1O2,+
CCOC(=O)c1cc2n(n1)CC(C)(C(=O)NCCOC)N(c1cc(Cl)ccc1OC)C2=O (stereo not given),i
CC1=CC(=O)CC(C)(C)C1/C=C/C(C)O[C@@H]1O[C@H](CO)[C@@H](O)[C@H](O)[C@H]1O[C@@H]1OC[C@](O)(CO)[C@H]1O (stereo not given in full),i
Cc1ccccc1CN1C(=O)c2cc3sccc3n2CC1(C)C(=O)NC1CCCC(C)C1C (stereo not given),i
CC(=O)Nc1c2n(c3ccc(F)cc13)CC(C)(C(=O)NCCC(C)C)N(Cc1ccco1)C2=O (stereo not given),i
C=C(C)C(=O)OC1[C@@H]2C(=C)C(=O)O[C@@H]2C[C@@H](C)[C@@H]2C=CC(=O)[C@@]12C (stereo not given in full),i
Cn1c(=O)c2ccc(C(=O)NC3CCCCC3)cc2n2c(SCC(=O)Nc3ccc(F)cc3)nnc12,i
CC(N)(C(=O)O)c1ccc(C(=O)O)cc1 (stereo not given),i
COc1ccc(-c2n[nH]n3c2nc(=O)c2ccc(C(=O)NCc4ccccc4F)cc23)cc1,i
COC(=O)C1=COC(OC2OC(CO)C(O)C(O)C2O)C2C(COC(=O)/C=C/c3ccc(O)c(O)c3)C(O)C(O)C12 (stereo not given),i
CC1CCC(NC(=O)C2(C)Cn3c(cc4occc43)C(=O)N2C2CCCCC2)CC1 (stereo not given),i
CCCn1c(=O)c2ccc(C(=O)NC(C)CC)cc2n2c(SCC(=O)Nc3cccc(C)c3)nnc12 (stereo not given),i
COc1ccc2c(c1)C(COCc1ccc(C(=O)O)cc1)=CC(C)(C)CO2,i
CC(C)Cn1c(=O)c2cc(F)ccc2n2c(SCc3ccccc3Cl)nnc12,i
COc1ccc(OC)c2c1cc1n2CC(C)(C(=O)NC2CCCC2)N(Cc2ccccc2C)C1=O (stereo not given),i
c1ccc(CCc2nc3nccc(-c4cccnc4)n3n2)cc1,i
SMILES,Methyltransferases
COCCCNC(=O)C1(C)Cn2nc(-c3ccccc3)cc2C(=O)N1c1ccc(C(C)C)cc1 (stereo not given),i
CC(=O)c1c(O)cc(O[C@@H]2O[C@H](CO)[C@@H](O)[C@H](O)[C@H]2O)cc1O,i
COc1cc(/C=C/C(=O)O[C@H]2[C@H](O)[C@@H](CO)O[C@@]2(CO)O[C@H]2O[C@H](COC(=O)c3ccc(O)cc3)[C@@H](O)[C@H](O)[C@H]2O)cc(OC)c1OC,i
CC(CNC(=O)CCn1ccc2cc(S(=O)(=O)N3CCCCC3)ccc21)c1ccccc1 (stereo not given),i
Cc1ccc(Cn2c(=O)c3ccccc3n3c(CCC(=O)NC4CCC(C)CC4)nnc23)cc1 (stereo not given),i
CCn1c(=O)n(CC)c2cc(S(=O)(=O)Nc3cccc(F)c3)ccc21,i
CCOc1ccc(CCN2C(=O)c3cc(C(=O)OC)nn3CC2(C)C(=O)NC2CCCC2)cc1 (stereo not given),i
Cc1[nH]cnc1C1CCN(c2nc3cccc4c3n2CCC4=O)CC1,+
CCOCCCNC(=O)C1c2c(n(C)c3ccccc23)SCC(=O)N1c1ccc(Cl)cc1C (stereo not given),i
CC1(C(=O)NC2CCCCC2)Cn2c(cc3ccccc32)C(=O)N1CCN1CCOCC1 (stereo not given),i
CCOc1cc2ncc(C#N)c(Nc3ccc(F)c(Cl)c3)c2cc1NC(=O)/C=C/CN(C)C,+
CCOc1ccc(CN2C(=O)c3ccc(-c4ccco4)n3CC2(C)C(=O)NCCC(C)C)cc1 (stereo not given),i
CNC(=O)[C@H]1O[C@@H](n2cnc3c(NCc4ccc(N)cc4)ncnc32)[C@H](O)[C@@H]1O,i
CC(C)N(C[C@H]1O[C@@H](n2cnc3c(N)ncnc32)[C@H](O)[C@@H]1O)C1CC(CCc2nc3ccc(C(C)(C)C)cc3[nH]2)C1 (stereo not given in full),+
COc1cc(C(=O)O)ccc1NC(=O)[C@@H]1N[C@@H](CC(C)(C)C)[C@](C#N)(c2ccc(Cl)cc2F)[C@H]1c1cccc(Cl)c1F,+
CCOCCCNC(=O)C1c2c(n(C)c3ccccc23)SCC(=O)N1Cc1ccc(C)cc1 (stereo not given),i
COc1ccc(OC)c(CCNC(=O)Cn2ccc3cc(S(=O)(=O)N4CCCC4)ccc32)c1,i
CCCSCCCN1C(=O)c2cc3sccc3n2CC1(C)C(=O)NC1CCCCCC1 (stereo not given),i
COC(=O)c1cc2n(n1)CC(C)(C(=O)NC1CCC(C)CC1)N(Cc1cccc(C)c1)C2=O (stereo not given),i
O=C(CSc1nnc2n(Cc3ccc(F)cc3)c(=O)c3ccccc3n12)Nc1ccc(Cl)cc1,i
CCC(C)C(=O)O[C@H]1[C@@H](O[C@H]2O[C@H](CO)[C@@H](O)[C@H](O)[C@H]2O)O[C@H](CO)[C@@H](O)[C@@H]1O (stereo not given in full),i
CC1(C(=O)NC2CCCCCC2)Cn2c(ccc2-c2ccco2)C(=O)N1CCc1ccc(Cl)cc1 (stereo not given),i
CC(C)CNC(=O)c1ccc2c(=O)n(C)c3nn(Cc4ccccc4F)c(=O)n3c2c1,i
COc1ccc(N(C(=O)Nc2c(C)cccc2C)c2cc(Nc3ccc(N4CCN(C)CC4)cc3)ncn2)c(OC)c1,+
COc1ccc(-c2cnc3[nH]cc(CC(=O)N4CCNC(=O)C4)c3c2)cc1,i
SMILES,Methyltransferases
CCOc1ccc(CN2C(=O)c3cc4ccccc4n3CC2(C)C(=O)NCCC(C)C)cc1 (stereo not given),i
CN(C)c1ccc(NC(=O)NS(=O)(=O)c2ccc(Cl)cc2)cc1,+
O=C(Nc1ccccc1)c1cc2n(n1)CCN(C(=O)COc1ccccc1)C2,i
COc1cc(C2Oc3c(OC)cc(/C=C/C(=O)OC4CC(O)(C(=O)O)CC(O)C4O)cc3C2CO)ccc1O (stereo not given),+
Clc1ccc(Cn2c(Cc3ccccc3)nc3ccccc32)cc1,+
COc1ccc(N2CCN(c3nc(C(=O)NCc4cccc(C)c4)cs3)CC2)cc1,i
CCOc1ccc(N2C(=O)c3cc4sccc4n3CC2(C)C(=O)NC2CCCCCC2)cc1 (stereo not given),i
COc1cccc(CSc2nnc3n(CC(C)C)c(=O)c4ccccc4n23)c1,i

# Compound activity as filed in PubChem BioAssay.
